The list is not random: actives were taken first. Their share in the collection is about 1.4%.
CFTR F508del cor = correctors of CFTR F508del function in bronchial epithelial cells | activity (quench increase), % at 7.58 µM | CFBE cells, YFP halide quenching; stimulated with forskolin plus potentiator P3; % fluorescence drop versus neutral controls | hit rate 0.36% among 350,000;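 active means mean added fluorescence quench of at least 8% versus neutral control, with both replicates also reaching 8%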;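 further: cells transiently co-express mutant CFTR-F508del with the halide-sensitive YFP; corrector assay measuring rescue of mutant channel to the surface after 24 h compound exposure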
PglD inh = inhibitors of Campylobacter jejuni PglD acetyltransferase | purified PglD enzyme, DTNB colorimetric CoA detection | inhibition, % at 12.5 µM | hit rate 0.098% among 360,000; in the data active means inhibition above about 16%, passing the limit was not always enough
Statin myotox sup = suppressors of simvastatin-induced myotoxicity in C2C12 myotubes | ATP luminescence, 48 h; scaled: DMSO 0, geranylgeraniol control 100 | rescue of ATP level, % at 7.49 µM | hit rate 0.78% among 330,000 | AID 602340;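 active means mean ATP rescue above about 67%, or every replicate alone reaching that limit, limit read from the data, passing the limit was not always enough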;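 further: myotubes were challenged with 10 µM simvastatin during compound exposure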
ARNT-TACC3 inh = ARNT/TACC3 interaction disruption. AID 623870. inhibition, % at 9.99 µM. AlphaScreen His-ARNT PAS-B/GST-TACC3 binding, luminescence; TACC3 fragment carries E629A point mutation. Q9Y6A5. hit rate 0.66% among 390,000;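 active means mean inhibition of replicates at least 50% and at least half of replicates each reaching 50%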;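 further: 0% = complete ARNT plus TACC3 wells and 100% = ARNT alone without TACC3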
* = called active by the depositor; . = no result given.

SMILES	CFTR F508del cor	PglD inh	Statin myotox sup	ARNT-TACC3 inh
CC(C)C#Cc1ccc2c(c1)O[C@H](CN(C)C(=O)C1CC1)[C@@H](C)CN([C@H](C)CO)S2(=O)=O	-1	0	1	-4
C[C@@H]1CN([C@H](C)CO)C(=O)c2cc(NC(=O)CCN3CCOCC3)ccc2O[C@@H]1CN(C)S(=O)(=O)c1ccc(F)cc1	0	-2	-11	-5
Cc1ccc(Sc2c([N+](=O)[O-])c(=O)n(C)c3ccccc23)cc1	-16	-8	90*	-14
COc1ccc(S(=O)(=O)N(C)C[C@@H]2Oc3ccc(NC(=O)C4CC4)cc3C(=O)N([C@H](C)CO)C[C@H]2C)cc1	0	16*	-47	-5
C[C@@H]1CN([C@H](C)CO)C(=O)c2cc(NC(=O)C3CCCCC3)ccc2O[C@@H](C)CCCCO[C@@H]1CN(C)C(=O)NC1CCCCC1	1	2	-25	-2
O=C(N=Nc1c(O)[nH]c2ccc(Br)cc12)c1ccccc1-n1cccc1	13*	-2	-86	-3
Cc1ccc(S(=O)(=O)Nc2ccc3c(c2)CC(=O)N([C@@H](C)CO)C[C@@H](C)[C@@H](CN(C)C(=O)Nc2ccc(C(F)(F)F)cc2)O3)cc1	-1	2	8	2
CC(C)C#Cc1ccc([C@H]2[C@@H](CO)N(C(=O)c3ccccn3)[C@H]2C#N)cc1	1	-2	4	18
CCCNC(=O)c1c(N)n(-c2cccc(OC)c2)c2nc3ccccc3nc12	.	0	106*	-14
Cn1c(=O)c(NC2CCCCC2)c2c3c(cccc31)C(=O)c1ccccc1-2	16*	.	.	-45
CC(=O)C1=C(c2ccccc2)N(C(C)=O)n2c(C)nnc2S1	.	-1	-6	35*
C[C@@H]1CN([C@H](C)CO)S(=O)(=O)c2ccc(-c3cncnc3)cc2O[C@@H]1CN(C)C(=O)c1ccc2c(c1)OCO2	0	2	-9	-18
CO[C@H]1CN(C)C(=O)c2ccc(NC(=O)Cc3ccccc3)cc2OC[C@H](C)N(C(C)=O)C[C@H]1C	-1	-3	-18	-2
O=c1cc(CSc2ccc(Cl)cc2)nc(-c2ccccc2)[nH]1	-6	.	.	1
Cc1cc(C)nc(N(C#N)Cc2ccc(Cl)cc2)n1	0	.	.	6
O=C(COC(=O)c1ccc([N+](=O)[O-])o1)NC1CCCC1	-2	-3	7	48*
CCCSC1=N/C(=C\c2ccc3c(c2)OCO3)C(=O)S1	.	.	.	-20
Cc1cccc(-n2cnc(C(=O)NNC(=S)Nc3ccc(Cl)cc3)c2)n1	2	.	.	67*
O=C(c1ccccc1)c1ccc(Cn2cc(CCCO)nn2)cc1	1	5	150*	0
CNC(=O)C[C@@H]1CC[C@@H]2[C@@H](COc3ccc(NC(=O)c4cc(C)on4)cc3C(=O)N2C)O1	0	2	2	4
COc1ccc(NC(=O)C(CC(=O)O)Cc2ccc(Cl)cc2)cc1 (configuration not stated)	8.9*	0	9	7
O=C(NCC12CC3CC(CC(C3)C1)C2)c1nn2c(c1Cl)NC(c1ccco1)CC2C(F)(F)F (configuration not stated)	.	5	137*	-3
Cc1ccccc1NC(=S)c1nc2ccccc2[nH]1	.	1	1	49*
CO[C@@H](CN(C)C(=O)c1ccc2c(c1)OCO2)[C@@H](C)CN([C@H](C)CO)S(=O)(=O)c1ccc(C)cc1	3	-1	9	-4
C[C@@H]1CCCCO[C@@H](CN(C)S(=O)(=O)c2ccc(F)cc2)[C@H](C)CN([C@@H](C)CO)C(=O)c2cc(NC(=O)Nc3cccc4ccccc34)ccc2O1	1	-3	84*	2
SMILES	CFTR F508del cor	PglD inh	Statin myotox sup	ARNT-TACC3 inh
O=C(Nc1nnc(-c2ccco2)o1)c1ccc2ccccc2c1	.	.	.	-1
COc1ccc(N2CCN(C(=O)COc3ccc4c(C)cc(=O)oc4c3C)CC2)cc1	-1	4	107*	0
CCCNS(=O)(=O)c1ccc(OCC(=O)OC)cc1	.	0	130*	0
COCCCNC(=S)N/N=C/c1ccc(O)cc1O	1	2	.	84*
O=C(N[C@@H]1CC[C@@H](CC(=O)N2CCCCC2)O[C@H]1CO)c1ccc2c(c1)OCO2	0	-3	1	-1
CC1CSc2nc3sc4c(c3c(=O)n21)CCCC4 (configuration not stated)	.	-6	141*	-1
CC(C)(C)OC(=O)NCCCCCNC(=O)c1[nH]cnc1C(=O)N[C@@H](Cc1ccccc1)C(=O)OCc1ccccc1	-3	-5	132*	6
O=C(C[C@H]1C=C[C@H](NC(=O)c2ccc3c(c2)OCO3)[C@H](CO)O1)NCc1ccc(F)cc1	0	.	.	.

High-throughput results deposited in PubChem by Broad Institute.
